PABP FP inh – blocks human PABP binding to poly(A) RNA | fluorescence polarization | calls only at 35 µM | 290,000 tested, 1% active;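 note: calls also rest on retests at 20 µM and on dose response follow-up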
PABP1 MLLE inh – blocks PAM2 peptide binding to the PABP1 MLLE domain; P11940; GST-MLLE / FITC-PAM2 fluorescence polarization; inhibition, % at 20 µM; 360,000 tested, 0.36% active; AID 588489; in the data active = inhibition above about 35%, passing the limit was not always enough;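 note: plate controls were DMSO wells with GST-MLLE for no effect and wells lacking GST-MLLE protein for full effect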
Efa HMGR inh – blocks class II HMG-CoA reductase of Enterococcus faecalis. purified E. faecalis HMGR, NADPH absorbance 340 nm kinetic. inhibition, % at 10 µM. 190,000 tested, 0.41% active;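 active = inhibition above a set limit, the median over all tested compounds plus 3 SD, cut at about 9.5% in these data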;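 note: enzyme runs in reverse so mevalonate oxidation gives rising NADPH absorbance; 0% = complete reaction with DMSO and 100% = background rate lacking mevalonate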
PHOSPHO1 inh – PHOSPHO1 (human) inhibition. inhibition, % at 13.3 µM. recombinant PHOSPHO1, absorbance phosphatase assay. AID 1565. Q8TCT1. 290,000 tested, 1.1% active; in the data active = inhibition above about 60%
eIF4H FP inh – inhibitors of RNA binding by human eIF4H; inhibition, % at 35 µM; 290,000 tested, 0.94% active; Q15056; eIF4H fluorescence polarization binding assay;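 note: calls also rest on retests at 20 µM and on dose response follow-up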
An asterisk follows results filed as active. This is a sample that favours compounds with a hit; in the whole collection about 2.4% have one here. Unless noted, the rule behind the calls is not given here.

COc1ccc(NC(=O)C2Cc3ccccc3CN2C(=O)c2ccccc2)cn1 (configuration not stated) was read as PABP FP inh inconclusive, PABP1 MLLE inh 71*, Efa HMGR inh 0, PHOSPHO1 inh -4 and eIF4H FP inh inconclusive.
For N#CCSc1nnc(CNc2ccc(F)cc2)o1 the results were PABP FP inh active, PABP1 MLLE inh 48*, Efa HMGR inh -1, PHOSPHO1 inh 8 and eIF4H FP inh 111*.
`CN1CCC(OC(=O)c2cc3cc(Cl)cc(Cl)c3oc2=O)CC1` gave PABP FP inh inactive, PABP1 MLLE inh 6, PHOSPHO1 inh 61* and eIF4H FP inh -9.
Screening Cc1ccc(N2C(=O)C(F)(F)C2c2ccccc2)cc1 (configuration not stated) returned PABP FP inh inactive, PABP1 MLLE inh -16, Efa HMGR inh -6, PHOSPHO1 inh 20 and eIF4H FP inh 11.
Screening COc1ccc(CCC(=O)Nc2ccc(OC)c(S(=O)(=O)N3CCCCC3)c2)cc1 returned PABP1 MLLE inh -5.
CCOC(=O)C1(Cc2ccccc2)CCN(Cc2ccc3c(c2)OCCO3)CC1 was read as PABP FP inh inactive, PABP1 MLLE inh 3, Efa HMGR inh -2, PHOSPHO1 inh 36 and eIF4H FP inh 12.
O=C(Cc1cccc(NC(=O)C2CCCN(C(=O)C3CCCCC3)C2)c1)Nc1cccc(C(=O)N2CCCC2)c1 (configuration not stated) was read as PABP1 MLLE inh -2.
For COc1ccccc1N=NNc1ccccc1OC the results were PABP1 MLLE inh -17.
Screening CCOC(=O)/C(C#N)=C1/C(=O)N(Cc2ccccc2)c2ccccc21 returned PABP FP inh inactive, PABP1 MLLE inh 23, Efa HMGR inh 15*, PHOSPHO1 inh 0 and eIF4H FP inh 1.
For Cc1ccc([N+](=O)[O-])cc1NC(=S)NC(=O)c1cccnc1 the results were PABP FP inh inactive, PABP1 MLLE inh 41*, Efa HMGR inh 1, PHOSPHO1 inh 29 and eIF4H FP inh -5.
`COc1ccc(CC(=O)Oc2ccc(F)c(F)c2)cc1S(=O)(=O)N1CCOCC1` gave PABP1 MLLE inh -4.
Screening C=CCn1c(Cc2c[nH]c3ccccc23)n[nH]c1=S returned PABP FP inh inactive, PABP1 MLLE inh -11, Efa HMGR inh 0, PHOSPHO1 inh 95* and eIF4H FP inh -6.
`CCCn1c(SCC(=O)c2cc(C)ccc2C)n[nH]c1=O` gave PABP FP inh inactive, PABP1 MLLE inh -41, Efa HMGR inh 2, PHOSPHO1 inh 94* and eIF4H FP inh -9.
`CC(OC(=O)c1nc(Cl)ccc1Cl)C(=O)Nc1ccc2c(c1)OCCO2` (configuration not stated) gave PABP1 MLLE inh 12.
Screening O=C(CCC(=O)N1CCN(c2cccc(Cl)c2)CC1)c1cccs1 returned PABP1 MLLE inh -7.
For Cc1ccc(-n2nc3ccc(NC(=S)NC(=O)/C=C/c4ccco4)cc3n2)cc1 the results were PABP FP inh active, PABP1 MLLE inh -7, Efa HMGR inh -5, PHOSPHO1 inh 7 and eIF4H FP inh 88.
For O=C(CSc1ccccn1)Nc1cccc2ccccc12 the results were PABP FP inh active, PABP1 MLLE inh -75, Efa HMGR inh -3, PHOSPHO1 inh 16 and eIF4H FP inh 1.8*.
For Cc1nn(-c2ccccc2)c(Cl)c1/C=C1\SC(=S)NC1=O the results were PABP FP inh inactive, PABP1 MLLE inh -36, Efa HMGR inh 1, PHOSPHO1 inh 64* and eIF4H FP inh -1.
`C/C(=N\NC(=O)Cc1csc(N2CCOCC2)n1)c1ccccc1` gave PABP FP inh inactive, PABP1 MLLE inh 13, Efa HMGR inh -2, PHOSPHO1 inh 12 and eIF4H FP inh 4.
`N#CCSc1nnc(CNc2cccc(Cl)c2)o1` gave PABP FP inh inactive, PABP1 MLLE inh 10, Efa HMGR inh 0, PHOSPHO1 inh 19 and eIF4H FP inh -2.
For CCc1ccc(NC(=S)NC(=O)c2c(-c3ccccc3Cl)noc2C)cc1 the results were PABP FP inh inactive, PABP1 MLLE inh 25, PHOSPHO1 inh 28 and eIF4H FP inh 4.
Cc1cc(NC(=O)CSC2=NCCS2)no1 was read as PABP FP inh inactive, PABP1 MLLE inh 44*, Efa HMGR inh -1, PHOSPHO1 inh 38 and eIF4H FP inh -12.

Screening data (PubChem BioAssay)
